TRPML1 inh = inhibitors of human TRPML1 channel; Q9GZU1; TRPML1-inducible cells, Ca2+ dye fluorescence, FDSS; active compounds read low; inhibition of EC80 agonist-evoked calcium signal; activity change, negative = inhibition, % (concentration not given with the values); actives 0.02% (n = 390,000); AID 624415; in the data active = activity change below about -50%; inconclusive = between about -30% and that limit;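 also: stimulus is agonist 54-4 at its EC80 concentration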
Target sequence (Q9GZU1 whole entry, looked up): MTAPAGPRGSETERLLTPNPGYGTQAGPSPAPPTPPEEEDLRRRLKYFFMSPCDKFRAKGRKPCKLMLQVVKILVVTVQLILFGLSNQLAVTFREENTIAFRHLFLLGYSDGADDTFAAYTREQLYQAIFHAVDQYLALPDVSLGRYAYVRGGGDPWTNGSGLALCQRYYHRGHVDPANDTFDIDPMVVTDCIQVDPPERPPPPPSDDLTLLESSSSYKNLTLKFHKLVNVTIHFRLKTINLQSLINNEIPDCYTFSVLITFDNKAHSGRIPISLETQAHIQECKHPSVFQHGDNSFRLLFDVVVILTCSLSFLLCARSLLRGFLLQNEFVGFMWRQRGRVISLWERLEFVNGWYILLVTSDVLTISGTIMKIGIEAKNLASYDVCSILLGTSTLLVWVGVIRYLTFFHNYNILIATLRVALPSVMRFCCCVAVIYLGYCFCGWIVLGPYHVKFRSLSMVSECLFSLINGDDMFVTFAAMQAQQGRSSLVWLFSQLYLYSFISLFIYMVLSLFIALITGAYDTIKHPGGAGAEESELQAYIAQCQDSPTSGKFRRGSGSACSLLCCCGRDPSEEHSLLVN
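Calcium fluorescence in TRPML1-DL cells induced overnight with Tet: a 110 s read after compound pin addition, then a 110 s antagonist read after challenge with 54-4 at 4 uM final (EC80).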
TRPV1 potentiator = enhances activation of the human vanilloid receptor TRPV1; Q8NER1; TRPV1-expressing cells, Fluo-8 calcium influx, capsaicin EC20 potentiation; potentiation, % at 8.33 µM; actives 0.02% (n = 320,000); in the data active = potentiation above about 80%; inconclusive = between about 30% and that limit
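Cells expressing TRPV1 were dye-loaded with Fluo-8 and read kinetically: 10 s baseline, 3 min after compound (agonist portion), then 2 min after EC20 capsaicin (allosteric enhancer portion). Calcium-bound dye fluorescence at 480/520 nm.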
TRPV1 agonist = human TRPV1 agonism | actives 0.19% (n = 320,000) | TRPV1-expressing cells, Fluo-8 calcium influx, agonist mode | Q8NER1 | activation, % at 8.33 µM; in the data active = activation above about 80%; inconclusive = between about 30% and that limit
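Cells expressing TRPV1 were dye-loaded with Fluo-8 and read kinetically: 10 s baseline, 3 min after compound (agonist portion), then 2 min after EC20 capsaicin (allosteric enhancer portion). Calcium-bound dye fluorescence at 480/520 nm.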
TRPML1 ag = activates the human TRPML1 channel. Q9GZU1. AID 624414. activation, % (test concentration not listed). actives 0.12% (n = 410,000). TRPML1-expressing cells, Ca2+ dye fluorescence, FDSS; in the data active = activation above about 50%; inconclusive = mostly about 30% to 49%
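Tet-induced TRPML1-DL cells, 1,500 per well, cultured overnight, were loaded with a no-wash Ca2+ dye for 45–90 min. Calcium fluorescence was recorded on the FDSS for 110 s after compound addition, before the EC80 agonist (4 uM 54-4) was added.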
Each line names hits and unclear results; the compound was inactive in the other large screens. A selection: hits, their analogues and other compounds. The true share with any hit is near 0.31%.

CCCCCCC1CCC(C(=O)N2CCOCC2)CC1 (configuration not stated)	TRPV1 agonist 89
CCOC(=O)c1cc2c(=O)n3ccccc3nc2n(CCCOC)c1=NC(=O)c1cc2ccccc2o1	none (no result: TRPV1 potentiator, TRPV1 agonist)
COc1ccc2nc(N3CCCCC3)c(C#N)cc2c1	TRPML1 ag 61.9
COc1ccc(C(=O)c2sc(Nc3cccc(OC)c3)c(C(=O)Nc3cccc(C)c3C)c2N)cc1	TRPML1 ag 60.7
Cc1[nH]c(SCC(=O)Nc2cc(C(N)=O)cc(C(N)=O)c2)nc1Cc1ccccc1	none (no result: TRPV1 potentiator, TRPV1 agonist)
Cc1cc(C)cc(N2Cc3ccccc3C2)c1	none
Cc1cc(NC(=O)CSc2nc(Cc3ccc(O)cc3)c(C)[nH]2)no1	TRPML1 inh -54
C=CCOc1c(Br)cc(CNc2ccc3[nH]c(=O)[nH]c3c2)cc1OCC	TRPV1 agonist 87
Cc1cc(C)cc(-n2ccnc2SCC(=O)Nc2ccc3c(c2)OCO3)c1	none (no result: TRPV1 potentiator, TRPV1 agonist)
Cc1ccc(-n2ncc(C(=O)N3CCN(c4cccc(C)c4)C(C)C3)c2C2CCN(C(=O)OC(C)(C)C)CC2)cc1 (configuration not stated)	TRPML1 ag 73.0 (no result: TRPV1 potentiator, TRPV1 agonist)
O=C1N/C(=N\S(=O)(=O)Cc2ccccc2)S/C1=C/c1cc([N+](=O)[O-])ccc1O	TRPV1 agonist inconclusive, TRPML1 ag 74
O=C(/C=C\c1cn(-c2ccccc2)nc1-c1ccc2c(c1)OCCO2)N1CCOCC1	TRPV1 agonist 115.0
CCc1ccc(OCCCC(=O)NCc2ccccc2)cc1	TRPV1 agonist 83
COc1ccc(-c2cc(C(F)F)n3ncc(C(=O)Nc4cc(C)on4)c3n2)cc1	TRPV1 agonist 85
Cc1cccc(C(=O)Nc2nnc(-c3ccc(C(C)(C)C)cc3)s2)c1	none
Cc1ccc(Nc2ncnc3c2oc2ccccc23)cc1	TRPV1 agonist 93
COc1ccc(CNC(=O)CCCc2ccccc2)cc1	none (no result: TRPV1 potentiator, TRPV1 agonist)
CC(=O)c1cccc(NC(=O)c2ccc(OC3CSC3)cc2)c1	TRPV1 agonist 112.7
CCc1ccc(S(=O)(=O)c2nnn3c2nc(NC2CCCCCC2)c2sccc23)cc1	none (no result: TRPV1 potentiator, TRPV1 agonist)
C/C(CC(=O)Nc1cc(C)ccn1)=N\NC(=O)c1ccc(C)cc1	none
CCOC(=O)c1cc(-c2cccs2)nc2c1c(C)nn2-c1ccccn1	TRPV1 agonist inconclusive
Cc1ccc(C2=NS(=O)(=O)N(C)C(C(=O)NCc3cccs3)=C2)cc1	TRPV1 agonist 91.5
Cc1nn(-c2ccccn2)c2c1-c1nc(N)sc1CC2	none (no result: TRPML1 inh, TRPV1 potentiator, TRPV1 agonist)
O=C(NCc1ccc(F)cc1)C1CCCN(c2nc3ccsc3c(=O)s2)C1 (configuration not stated)	TRPV1 agonist 83.0
COc1cccc(-n2cc(C(=O)Nc3cccc(C(F)(F)F)c3)c3ccccc3c2=O)c1	none (no result: TRPV1 potentiator, TRPV1 agonist)
CCC(C)c1ccc(NC(=O)COC(=O)CCNC(=O)c2ccco2)cc1 (configuration not stated)	none
Cc1cc(C)c2c(=O)c3c(oc2c1)C(=O)N(CCO)C3c1cccc(O)c1 (configuration not stated)	TRPML1 inh -55.7
COc1cc2nc(CCc3nc4cc(OC)c(OC)cc4[nH]3)[nH]c2cc1OC	none (no result: TRPML1 inh, TRPV1 potentiator, TRPV1 agonist)
Cc1ccc(CNC(=O)c2cccc3c2C(=O)c2ccc(N4CCOCC4)cc2S3(=O)=O)cc1	none
Cc1ccc2[nH]c3c(=O)n(CC(=O)N4CCCC(C)C4)ncc3c2c1 (configuration not stated)	none (no result: TRPV1 potentiator, TRPV1 agonist)
COCCCCOc1cc2nc(N3CCCN(C)CC3)nc(NC3CCN(C)CC3)c2cc1OC	none (no result: TRPML1 inh, TRPV1 potentiator, TRPV1 agonist)
CCOC(=O)[C@H]1[C@H]2COc3ccc(Cl)cc3[C@@H]2N2C(=O)c3ccc(Cl)cc3NC(=O)[C@@]12C	TRPV1 agonist 87
Cc1cc(=O)[nH]c(SCCCOc2ccc(F)cc2)n1	none
COc1cc(/C=C2/SC(=S)N(Cc3ccccc3)C2=O)cc(Cl)c1O	TRPV1 agonist inconclusive, TRPML1 ag 65
CCOC(=O)C1CCN(C(=O)c2nn(-c3ccc(C)cc3)c(=O)n(C)c2=O)CC1	none (no result: TRPV1 potentiator, TRPV1 agonist)
CC(C)(C)S(=O)(=O)c1cnc(N2CCCCC2)nc1N	none
O=C1N/C(=N\S(=O)(=O)c2ccccc2)S/C1=C\c1cc([N+](=O)[O-])ccc1O	TRPML1 ag 51
O=C(/C=C/c1cccc2ccccc12)N1CCOCC1	TRPV1 agonist 91.9
CCOc1ccc(C2c3cc(OC)c(OC)cc3CC(=O)N2c2ccccc2)cc1 (configuration not stated)	TRPML1 inh -51
CS(=O)(=O)c1ccc(C(=O)Nc2ccc(N3CCCCC3)cc2)c(Cl)c1	TRPV1 agonist 83.4
CC(C)(C)S(=O)(=O)c1cnc(-c2ccc(Cl)cc2)nc1N	TRPML1 ag 74.2 (no result: TRPV1 potentiator, TRPV1 agonist)
COc1ccc(Nc2sc(C(=O)c3ccc(Cl)cc3)c(N)c2C(=O)Nc2ccccc2OC)cc1	TRPML1 ag inconclusive
CC(=O)N1CCN(c2ccc(NC(=O)c3cccc(Cl)c3Cl)cc2)CC1	none
Cn1c(=O)c2c(nc3sccn32)n(C)c1=O	TRPV1 potentiator 88
C1=C(c2ccc(-c3ccccc3)cc2)Nc2ncnn2C1c1ccco1 (configuration not stated)	TRPML1 ag 69
Cc1cccc(-n2ncc(C(=O)N3CCN(Cc4ccccc4)CC3)c2C2CCN(C(=O)OC(C)(C)C)CC2)c1	TRPML1 ag 51.0 (no result: TRPV1 potentiator, TRPV1 agonist)
COc1ccc2nc(N3CCCC3)c(C#N)cc2c1	none
O=c1c(N2CCN(c3cccc(Cl)c3)CC2)csc2ccccc12	none (no result: TRPV1 potentiator, TRPV1 agonist)
COc1ccc(OC)c(NC(=O)CN(C)S(=O)(=O)c2ccc3[nH]c4c(c3c2)CCCC4)c1	none (no result: TRPV1 potentiator, TRPV1 agonist)
CC(C)c1ccc(Cn2cnc3c(cnn3C(C)(C)C)c2=O)cc1	none (no result: TRPV1 potentiator, TRPV1 agonist)
CCOC(=O)c1ccc(NC(=O)c2ccc(=O)n(Cc3cccc(C)c3)c2)cc1	none (no result: TRPV1 potentiator, TRPV1 agonist)
CCOc1cc2c(cc1OCC)C(c1ccc(OC)cc1)N(c1ccccc1)C(=O)C2 (configuration not stated)	none
Cc1ccc(C)c(N2CCN(S(=O)(=O)c3c(C(=O)N4CCC(C)CC4)c(C)n(C)c3C)CC2)c1	TRPML1 ag 55 (no result: TRPV1 potentiator, TRPV1 agonist)
Cc1ccc(C)c(NC(=O)CCn2nc(C)c3c(C)n(-c4ccccc4)nc3c2=O)c1	TRPML1 inh -54 (no result: TRPV1 potentiator, TRPV1 agonist)
O=C1CSC(c2ccc(Cl)cc2)N1c1cccnc1 (configuration not stated)	TRPML1 ag 78.2
CC(C)CC(c1nnnn1C(C)C)N1CCN(c2cccc(Cl)c2)CC1 (configuration not stated)	TRPML1 ag 84.0
COc1cc(Cl)c(C)cc1NC(=O)c1cnc(N2CCOCC2)c2ccccc12	TRPML1 ag inconclusive (no result: TRPV1 potentiator, TRPV1 agonist)
O=C(C[N+]12CN3CN(CN(C3)C1)C2)c1ccc(O)c(O)c1	none (no result: TRPML1 inh, TRPV1 potentiator, TRPV1 agonist)
Cc1ccc(CNC(=O)c2cccc3c2C(=O)c2ccc(N4CCCCC4)cc2S3(=O)=O)cc1	TRPML1 ag 50

Bioassay records (PubChem BioAssay)
